Assay outcomes (PubChem)
An excerpt weighted towards active compounds, which were near 0.72% of everything screened.
Six1-Eya2 inh – qHTS Assay for Inhibitors of the Six1/Eya2 Interaction; AlphaScreen GST-Six1/His-Eya2 binding, biochemical; hits give low values; activity change, % (no concentration beside the values); 360,000 tested, 0.56% active; AID 651725, 2012; in the data active = activity change below about -65%; inconclusive = mostly about -30% to -63%
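AlphaScreen luminescence read after one hour at 37 °C in darkness. Pin-transferred compounds met GST-Six1 and His-Eya2 protein (5X stock 250 nM/500 nM) plus glutathione donor and Ni-chelate acceptor beads (5X, 50 ug/mL).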
USP2a inh – qHTS Assay for Inhibitors of Ubiquitin-specific Protease USP2a Using CHOP2 as the Reporter; AID 463254, 2010; Ubiquitin carboxyl-terminal hydrolase 2 (Homo sapiens), O75604; Potency, µM (top dose mostly 38.3 µM), without a hit: at the highest dose activity change, negative = inhibition, usual class: inhibitors; USP2 core, Ub-CHOP2 coupled fluorogenic reporter, 485/531; 330,000 tested, 0.01% active;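 note: potency is the fitted concentration of half-maximal effect; plate controls were DMSO wells for no effect and full inhibition by NEM control for full effect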
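USP2 core (10nM final) preincubated 30min RT with compound in 20mM Tris-HCl pH 8.0, 2mM CaCl2, 2mM beta-mercaptoethanol, 0.05% CHAPS; 25nM Ub-CHOP2 plus 25nM reporter substrate added, fluorescence (Ex485/Em531) read after 60min.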
RGS4 inhibitor – Inhibitors of Regulator of G Protein Signaling (RGS) 4: qHTS; Regulator of G-protein signaling 4 (Homo sapiens), P49798; Transcreener GDP fluorescence polarization, RGS4-accelerated GTP hydrolysis; Potency, µM (series often up to 114 µM), for the others: top-dose activity change, negative = inhibition, most hits filed as inhibitors; 390,000 tested, 0.039% active; AID 504845, 2011; note: potency is the fitted concentration of half-maximal effect; nearly all actives have a fitted effect of over 75% in size
Target sequence (P49798 whole entry, looked up): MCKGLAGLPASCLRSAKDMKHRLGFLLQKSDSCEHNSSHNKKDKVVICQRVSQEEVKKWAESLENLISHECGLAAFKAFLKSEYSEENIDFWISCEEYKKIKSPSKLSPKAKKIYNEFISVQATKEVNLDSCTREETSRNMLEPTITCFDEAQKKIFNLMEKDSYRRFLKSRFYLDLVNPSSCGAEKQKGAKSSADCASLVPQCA
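MLSMR compounds (23 nl, pin-transferred) preincubated 10 min at room temperature with a 500nM (2x) first reagent, then RGS4 at 900nM (2x) plus Transcreener GDP mix added; fluorescence polarization (620/688 nm) read before and after 90 min at 30 °C.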
Eya2 phos inh – qHTS Assay for Inhibitors of the Phosphatase Activity of Eya2. Protein phosphatase EYA2 (Homo sapiens), O00167. recombinant Eya2, OMFP fluorescence dephosphorylation (OMFP is methylfluorescein phosphate). Potency, µM (highest dose often 76.9 µM), for inactives: at the highest dose activity, negative = inhibition, actives largely listed as inhibitors. 330,000 tested, 0.006% active; note: potency is the fitted concentration of half-maximal effect
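Eya2 (0.2 uM) preincubated 10 min at ambient with compound, then OMFP substrate added at 50 uM; 10 min reaction in 50 mM HEPES pH 7.5, 50 mM NaCl, 5 uM MgCl2, 0.05% BSA, 1 mM DTT. Fluorescence read at Ex 485/Em 525 nm.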
CtBP-E1A blk – qHTS Assay for Inhibitors of the CtBP/E1A Interaction. 340,000 tested, 0.49% active. activity change, % (test concentration not listed). AlphaScreen GST-E1A/His-CtBP binding, 1536-well; hits give low values. AID 651724, 2012. CtBP / adenovirus E1A interaction (AlphaScreen); in the data active = activity change below about -65%; inconclusive = mostly about -30% to -63%
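GST-E1A and His-tagged CtBP (125 nM each as 5X stock) were preincubated with pin-transferred compound for 2 h at 37 °C in the dark, then glutathione donor and nickel acceptor beads were added for 1 h before AlphaScreen reading.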
PI4K2A block – qHTS for small molecular inhibitors of PI4K2A. purified PI4K2A, ADP-Glo luminescence, 1 h; hits give low values. activity change, negative = inhibition, % at 76.9 µM. 420,000 tested, 0.13% active; in the data active = activity change below about -50%; inconclusive = mostly about -30% to -49%;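 note: -100% = wells without enzyme as full effect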
Target sequence (Q9BTU6 whole entry, looked up): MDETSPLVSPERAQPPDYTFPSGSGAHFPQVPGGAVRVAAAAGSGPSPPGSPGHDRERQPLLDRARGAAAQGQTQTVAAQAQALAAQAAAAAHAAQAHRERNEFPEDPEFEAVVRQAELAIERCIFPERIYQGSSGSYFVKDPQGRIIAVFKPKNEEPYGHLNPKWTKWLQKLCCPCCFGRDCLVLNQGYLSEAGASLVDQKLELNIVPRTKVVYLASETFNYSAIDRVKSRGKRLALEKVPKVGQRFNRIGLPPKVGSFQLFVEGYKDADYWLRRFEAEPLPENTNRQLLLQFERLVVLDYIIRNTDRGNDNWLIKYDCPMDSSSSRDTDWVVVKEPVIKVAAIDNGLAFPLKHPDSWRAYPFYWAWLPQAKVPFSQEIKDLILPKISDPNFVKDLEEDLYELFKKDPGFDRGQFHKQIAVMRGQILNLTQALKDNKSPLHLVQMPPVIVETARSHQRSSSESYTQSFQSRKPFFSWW
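In this quantitative HTS, ADP production by PI4K2A was quantified luminescently after 1 h at ambient temperature; 100 microM adenosine served as plate-quality control.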
Numbers without * were called inactive; i = inactive; u = inconclusive; x = no result shown; ! = repeats disagree; [ ] = dose if it differs, or a comment. Unless noted, calls come from the whole dose curve; as a rule, active = well fitted curve in the direction sought with a large enough effect; inconclusive = small, poorly fitted or top-dose-only effect, or another doubt; inactive = no such curve, though single readings can be large; an effect the other way counts as inactive or inconclusive. Unless noted, % is set by controls: 0 for no effect and ±100 for the full control effect.

SMILES | Six1-Eya2 inh | USP2a inh | RGS4 inhibitor | Eya2 phos inh | CtBP-E1A blk | PI4K2A block
Fc1cc(Br)ccc1CBr | x | x | x | x | x | -7
NC(N)=Nc1ccc2[nH]c3c(c2c1)C[C@@]1(O)[C@H]2Cc4ccc(O)c5c4[C@@]1(CCN2CC1CC1)[C@H]3O5 | -7 | 0% | 24µM* | 4% | -22 | -17
CCN(CC)c1ccc(N=Cc2c(O)n(Cc3ccccc3)c(=O)[nH]c2=O)cc1 | -72*! | 4% | -53% | -14% | 48 | 1
CC(C)N1C(=O)/C(=C/C=C/c2ccco2)C(=O)N(Cc2ccco2)C1=O | u | u | -23%[11.4 µM] | 9% | 11 | -59*
O=C(N/N=C/c1c(O)n(CCc2ccccc2)c(=O)[nH]c1=O)c1ccccc1O | u | 4% | -16% | u | x | 2
CCOC(=O)Nc1ccc(NCc2ccc(F)cc2)nc1N | 0 | u | 8.4µM* | 50µM*! | u | u
COc1cc(OC)c(OC)cc1/C=C1/C(=O)NC(=O)N(Cc2ccccc2)C1=O | -5 | 2% | u | -7% | 0 | -53*
CCn1nc(/C=C/c2ccccc2)nc2c(=O)n(C)c(=O)nc1-2 | -28 | -1% | -15% | -1% | 13 | -69*
CO/C=C(/C(=O)OC)c1ccccc1Oc1cc(Oc2ccccc2C#N)ncn1 | x | x | x | x | x | i
COc1ccc(Cn2c(O)c(/C=N/NC(=O)c3ccccc3O)c(=O)[nH]c2=O)cc1 | -87* | -4% | -1% | -5% | -72* | -4
CCC1C(=O)OCC1Cc1cncn1C (stereo unspecified) | x | x | 27µM*! | -4% | x | 0
CCn1c(O)c(/C=N/NC(=O)c2ccccc2)c(=O)[nH]c1=S | -93* | 0% | 14% | -2% | -91* | -2
CN1CC[C@@]2(C)c3cc(O)ccc3N(C)C12 (stereo partly specified) | x | x | 21µM* | -22% | x | u
CN(C)[C@@H]1C(=O)C(C(N)=O)=C(O)[C@@]2(O)C(=O)C3=C(O)c4c(O)cccc4[C@@](C)(O)[C@H]3[C@H](O)[C@@H]12 | u | u | u | 18% | -67*! | -63*!
N[C@@H](Cn1ccc(=O)n(Cc2ccc(C(=O)O)cc2)c1=O)C(=O)O | x | x | 8.4µM* | x | x | x
Cc1c(N=Cc2c(O)n(CCc3ccccc3)c(=O)[nH]c2=O)c(=O)n(-c2ccccc2)n1C | -26 | 3% | 23% | -17% | -9 | -1
CCC(C)C(C)(COC(N)=O)COC(N)=O (stereo unspecified) | x | x | x | x | x | 5
Cc1c(N=Nc2c(O)[nH]c(=S)[nH]c2=O)c(=O)n(-c2ccccc2)n1C | -84* | 4% | -15% | -6% | -93* | -2
CCOc1ccc(-n2c(/C=C/c3ccccc3)nc3ccccc3c2=O)cc1 | x | x | 12% | x | x | -5
Clc1cncc(N2CCNCC2)n1 | x | x | 4.2µM* | x | x | x
COc1ccc(/C=C2/C(=O)N(Cc3ccco3)C(=O)N(C(C)C)C2=O)cc1 | 0 | 0% | u | 11% | x | -21
Oc1ccc2c3c1O[C@H]1c4c(c5ccccc5n4Cc4ccccc4)C[C@@]4(O)C(C2)N(CC2CC2)CC[C@]314 | x | x | i | x | x | x
NCCc1cc(O)c(O)cc1O | u | x | u | x | -6 | u
CC(C)(O)[C@@H]1C2OC(=O)[C@@H]1[C@]1(O)C[C@H]3O[C@]34C(=O)O[C@H]2[C@]14C (tested in a mixture with another compound) | x | x | 19%[56.9 µM] | -2% | x | 4
COc1ccc(N2C(=O)NC(=O)/C(=C/c3ccc([N+](=O)[O-])s3)C2=O)cc1 | -73* | -2% | u | -3% | x | u
SMILES | Six1-Eya2 inh | USP2a inh | RGS4 inhibitor | Eya2 phos inh | CtBP-E1A blk | PI4K2A block
CNC(=O)Oc1ccc2c(c1)[C@]1(C)CCN(C)[C@@H]1N2C | -2 | 0% | -10%[56.9 µM] | 4% | 4 | -3
Cc1c(N=Cc2c(O)n(Cc3ccc(F)cc3)c(=O)[nH]c2=O)c(=O)n(-c2ccccc2)n1C | -2 | 4% | -27% | 3% | 8 | 7
CC(C)(C)NC[C@H](O)c1ccc(O)cc1Cl | x | x | x | x | x | 4
CN1CCCCC1c1cccnc1 (stereo unspecified) | x | x | 38µM* | x | x | x
C[C@]12CC[C@H]3[C@@H](CCC4=CC(=O)CC[C@@H]43)[C@@H]1CC[C@@H]2OC(=O)CCc1ccco1 | x | x | x | x | x | 1
COc1ccc(N2C(=O)NC(=O)/C(=C\c3ccc([N+](=O)[O-])s3)C2=O)cc1 | u | 0% | u | 16% | -21 | 0
CCOc1ccc(-n2c(-c3cccs3)nc3ccccc3c2=O)cc1 | 0 | 0% | -4% | -17% | 2 | -5
C=CCn1c(O)c(N=Nc2c(C)n(C)n(-c3ccccc3)c2=O)c(=O)[nH]c1=S | -91* | 0% | -29% | 1% | -87* | 0
Nc1c(C(=O)NCc2ccco2)c2nc3ccccc3nc2n1CCN1CCOCC1 | u | -1% | 11% | 11% | -73* | u
CCn1nc(-c2cccs2)nc2c(=O)n(C)c(=O)nc1-2 | -13 | 0% | -33% | u | -18 | -61*
CC(Cc1ccccc1)N(C)Cc1ccco1 (stereo unspecified) | x | x | x | x | x | -1
Brc1c(Br)c(Br)c2n[nH]nc2c1Br | x | x | u | 17% | x | 1
CC(Cc1ccccc1)NCCCCl (stereo unspecified) | x | x | x | x | x | 2
O=C(O)Cc1cccnc1C(=O)O | x | x | i | x | x | x
CCOc1ccc(-n2c(O)c(N=Nc3c(C)n(C)n(-c4ccccc4)c3=O)c(=O)[nH]c2=O)cc1 | -90* | 2% | 18% | -1% | -91* | -7
C=CCN1CCC23c4c5ccc(O)c4OC2/C(=N/N=C2\CCC4(O)C6Cc7ccc(O)c8c7C4(CCN6CC=C)C2O8)CCC3(O)C1C5 (stereo unspecified) | x | x | i | x | x | x
NC(Cc1cc(O)c(O)cc1O)C(=O)O (stereo unspecified) | x | u | 3µM* | -21% | x | -80*
O=C(N/N=C/c1c(O)n(Cc2ccccc2)c(=O)[nH]c1=O)c1ccccc1O | -89* | -1% | -18% | 0% | 0 | 3
CC(C(O)c1ccccc1)N(C)C/C=C/c1ccccc1 (stereo unspecified) | x | x | x | x | x | 3
